Abeta yeast res – qHTS for compounds that reverse cellular toxicity of Amyloid beta (A-beta) peptide in yeast: Primary Screen | yeast expressing A-beta42, growth rescue, OD600, 48 h; response scale: 0% DMSO, 100% iron-clioquinol control | Potency, µM (highest dose often 46.1 µM), hits mostly activators | actives 0.063% (n = 410,000); also: nearly all actives have a fitted effect of over 55% in size
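Yeast growth medium received pinned compounds, then yeast cells expressing toxic A-beta were added; plates incubated at 30 C for 48 hr. Growth read as absorbance at 600 nm, normalized to DMSO and equimolar FeCl3 plus clioquinol controls.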
TDP43 rescue – qHTS of TDP-43 Inhibitors; actives 1.8% (n = 410,000); TDP-43 expressing yeast growth rescue, BacTiter-Glo, 24 h; Potency, µM (series often up to 46.1 µM), for inactives: at the top dose growth rescue (activation), most hits filed as activators; also: % of control where 0% means no effect; nearly all actives have a fitted effect of over 50% in size
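Galactose-induced TDP-43 yeast, OD600=0.02, compound pinned; 24 hr, 30 deg C; BacTiter-Glo luminescence for growth. Inhibitors of TDP-43 toxicity read as activators.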
aSyn yeast inh – qHTS of alpha-syn Inhibitors | Yeast expressing alpha-synuclein, growth rescue, BacTiter-Glo, 24 h | Potency, µM (series often up to 46.1 µM), inactives show at the top dose growth rescue (activation), usual class: activators | actives 0.14% (n = 370,000) | AID 652106, 2013; also: % of control where 0% means no effect; nearly all actives have a fitted effect of over 65% in size
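Galactose-induced alpha-syn yeast (OD600=0.02, raffinose-pregrown) + pinned cpd, 24 hr, 30 deg C; growth by BacTiter-Glo luminescence. Growth restoration scores as activation.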
FUS yeast rescue – qHTS for Suppressors of FUS Proteinopathy: Primary screen using FUS-linked yeast assay | S. cerevisiae FUS-expressing, growth rescue, OD600, 24 h | Potency, µM (highest dose often 76.6 µM), usual class: activators | actives 0.24% (n = 390,000) | AID 1347120, 2019;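 also: plate controls were DMSO vehicle for no effect and reference control for full effect; nearly all actives have a fitted effect of over 55% in size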
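Restored growth of FUS-toxic S. cerevisiae, read as 600 nm absorbance after 24 h at 30C in galactose medium (starting OD 0.005). Controls CP55940 and DMSO.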
* hit, by the source's call; i = inactive; u = inconclusive; x = no result given; [ ] = dose if it differs, or a comment. An excerpt weighted towards active compounds, which were near 2.1% of everything screened. Calls follow the shape of the dose curve; as a rule, active = well fitted curve in the direction sought with a large enough effect; inconclusive = small, poorly fitted or top-dose-only effect, or another doubt; inactive = no such curve, though single readings can be large; an effect the other way counts as inactive or inconclusive. Potency is read from the fitted curve at half-maximal effect.

SMILES	Abeta yeast res	TDP43 rescue	aSyn yeast inh	FUS yeast rescue
COc1cc2c(ccc3c4cc(OC)c(OC)cc4c[n+](C)c23)cc1O	i	11µM*	7%	x
CCCNc1nc(-c2cc(C(=O)Nc3ccccc3)on2)cc(C(C)C)n1	i	18µM*	13µM*	i
C[C@H](CCC(=O)O)[C@H]1CC[C@H]2[C@@H]3[C@H](O)C[C@@H]4C[C@H](O)CC[C@]4(C)[C@H]3CC[C@]12C	i	22µM*	6%	u
O=C(C(=O)N1CCOCC1)c1cn(CCCOc2ccccc2)c2ccccc12	i	10%	6%	i
N#CC1(c2ccccc2)CCN(C2CC(=O)N(c3ccc(F)cc3)C2=O)CC1 (configuration not stated)	i	-1%	-1%	i
COC(=O)c1ccc(N2C(=O)CC(N3CCC(O)(c4ccc(Br)cc4)CC3)C2=O)cc1 (configuration not stated)	i	6.3µM*	7%	i
Cc1ccccc1CS(=O)(=O)Cc1ccc(C(=O)N2CCC3(CC2)OCCO3)o1	i	-7%	3%	i
O=C(C(=O)N1CC=C(c2ccccc2)CC1)c1c[nH]c2ccccc12	i	16µM*	u	i
COc1ccc(-n2c(/C=C\c3ccccc3F)nc3ccccc3c2=O)c(OC)c1	u	35µM*	x	u
COc1cccc(C(C)(O)c2nc(-c3cccc(F)c3)cs2)c1 (configuration not stated)	u	u	0%	i
O=C1NC(=S)NC(=O)C1=Cc1ccc(OCc2ccccc2)cc1	u	18µM*	-67%	i
Cc1c(C)c2c(OCC(=O)N[C@@H](C)C(=O)O)cc3c(c2oc1=O)CCC(C)(C)O3	i	u	0%	i
CN(C)c1ccc(/C=C/C=C2/C(=O)NC(=O)N(c3ccccc3)C2=O)cc1	i	-56%	-44%	5.6µM*
C/C=C/c1ccc2c(c1)OCO2	i	7%	0%	i
C[C@]12CC[C@@H](O)C[C@@H]1CC[C@@H]1[C@@H]2CC[C@]2(C)C(=O)CC[C@@H]12	i	18µM*	1%	i
CCC(=NCc1ccco1)c1c(O)n(C2CCCCC2)c(=O)[nH]c1=O	i	0%	-15%	i
COc1ccc(S(=O)(=O)N(C)C[C@H]2OCCCC[C@H](C)Oc3ccc(N(C)C)cc3C(=O)N([C@H](C)CO)C[C@@H]2C)cc1	i	9%	u	i
CC(=O)O/C(=C1\CC2C3CC=C4CC(OC(C)=O)CCC4(C)C3CCC2(C)C1=O)C(F)(F)F (configuration not stated)	i	u	13µM*	x
Cc1ccccc1-n1c(/C=C/c2c(C)[nH]c3ccccc23)nc2ccccc2c1=O	i	16µM*	x	i
CCC(=Nc1ccc(OC)cc1OC)c1c(O)n(C2CCCCC2)c(=O)[nH]c1=O	i	16µM*	-12%	u
CCc1cc2c(cc1-c1csc(C/C(N)=N/O)n1)C(C)(C)CCC2(C)C	i	22µM*	11%	i
CCOc1ccc(CN2C(=O)c3ccccc3Sc3ccc(C(=O)N4CCC5(CC4)OCCO5)cc32)cc1	i	13µM*	x	u
Cc1ccc([C@H]2C[C@@H](O)[C@H](n3cc(COC(=O)c4ccccc4)nn3)CN2CC2CCCCC2)cc1	i	u	7%	i
COc1ccc(Nc2c(-c3cc(Br)ccc3O)nc3ncccn23)cc1OC	i	u	x	i
CN(CC1COc2ccccc2O1)c1nc(-c2cccnc2)nc2ccccc12 (configuration not stated)	i	8.9µM*	-16%	i
SMILES	Abeta yeast res	TDP43 rescue	aSyn yeast inh	FUS yeast rescue
CCCCn1nnnc1C(c1cccc2ccccc12)N1CCC2(CC1)C(=O)NCN2c1ccccc1 (configuration not stated)	i	-9%	12%	10µM*
N#CSCC(=O)N1c2ccccc2CCc2ccccc21	u	18µM*	0%	x
C=CCCC[C@@H]1OC(=O)CNC(=O)C([C@@H](C)CC)NC(=O)[C@@H]2CCCN2C(=O)C([C@@H](C)CC)OC(=O)[C@H](Cc2ccccc2)N(C)C(=O)[C@H](C(C)C)NC(=O)C1(C)C (some centres not stated)	i	-2%	11%	4µM*
COC(=O)C1=C(c2ccc(OC(F)(F)F)cc2)C[C@@H]2CC[C@H]1N2C(=O)NCCOc1ccccc1	i	u	3%	u
COC(=O)C1=C(c2ccc(-c3ccccc3)c(F)c2)C[C@@H]2CC[C@H]1N2C(=O)NC1CC1	i	20µM*	-9%	i
N#Cc1ccc(C(=O)N2CCN(c3nc4ccc(F)cc4s3)CC2)cc1	i	u	x	i
N[C@@H](Cn1ccc(=O)[nH]c1=O)C(=O)O	x	x	-3%	x
CCCCC[C@H]1CCCCC[C@H](O)C[C@@H](O)[C@H](O)/C=C/C(=O)O1	i	26%	2%	i
COc1ccc(-c2ccc3c(c2)CN(C(=O)C(C)(C)C)Cc2cnnn2-3)cc1	i	18µM*	4%	i
CCC(C)C1NC(=O)C2CCCN2C(=O)C(CC(C)C)OC(=O)CCNC(=O)C(C)N(C)C(=O)C(C(C)C)N(C)C1=O (configuration not stated)	i	-15%	-3%	x
N#Cc1ccccc1NC(=O)c1cccn(Cc2ccccc2)c1=O	i	22µM*	x	i
CCCNC(=O)N1[C@H]2CC[C@@H]1C(C(=O)OC)=C(c1ccc(Cl)c(C(F)(F)F)c1)C2	u	17%	5%	i
OC[C@H]1OC(O)C[C@@H](O)[C@@H]1O (some centres not stated)	i	u	10%	i
Cc1c(Cl)ccc2sc(N3CCN(C(=O)CCS(=O)(=O)c4ccc(F)cc4)CC3)nc12	i	18µM*	x	u
COc1ccc2c(c[n+](C)c3c4cc5c(cc4ccc23)OCO5)c1OC	x	x	-10%	x
CP(=O)(O)C1=CCNCC1	x	x	-8%	x
Cc1ccccc1-n1c(/C=C/c2ccc(N(C)C)cc2)nc2ccccc2c1=O	i	u	-5%	i
O=C1NCN(c2ccccc2)C12CCN(C(c1cccc3ccccc13)c1nnnn1Cc1ccccc1)CC2 (configuration not stated)	i	15%	2%	u
Oc1ccccc1/C=N/[n+]1ccccc1	i	-25%	-1%	i
CCOc1ccc(S(=O)(=O)NCCc2sc3nc(-c4ccc(C)cc4)nn3c2C)cc1	i	u	x	i
CCCCN1C(=O)NC(=O)C2(Cc3c(nc4ccccn4c3=O)N3CCc4ccccc4C32)C1=O (configuration not stated)	i	u	14%	i
O=C(Nc1ccccn1)NC12CC3CC(CC(C3)C1)C2	i	3.2µM*	-7%	i
COC(=O)C1=C(c2ccc(OC(F)(F)F)cc2)C[C@@H]2CC[C@H]1N2C(=O)NCCOc1ccccc1Cl	i	28µM*	10%	u

Screening data as filed in PubChem.
